Experimental data reported in PubChem BioAssay AID1159580 (chemical genetic matrix, 2015).
Hit rate of the full screen: of about 5,500 compounds, about 2,000 (36%) were called active. Roughly 18% stayed inconclusive and do not appear here. Cut-off read from the data, not from the text of the source: active = normalized growth mostly below about 0.91 (no sharp cut-off); inconclusive = no clear call, values can overlap the other calls; inactive = mostly above about 0.92. This is one part of the list.

Assay: chemical genetic growth profiling, strain panel (AID 1159580);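 note: tested at 20 µM; growth read once vehicle control cultures reached saturation at 30 °C; 1 = growth at the plate median or of vehicle wells; lower values mean less growth of the strain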
Settings: S. cerevisiae deletion strains, growth OD

Measured: normalized growth

CCn1nc(C)cc1C(=O)Sc1cccc(Br)c1
active: locus YDR477W, strain SNF1, hits give low values 0.65 | locus YER123W, strain YCK3, hits give low values 0.592 | locus YFL009W, strain cdc4, hits give low values 0.883 | locus YFR019W, strain FAB1, hits give low values 0.737 | locus YGR092W, strain DBF2, hits give low values 0.332 | locus YHR030C, strain SLT2, hits give low values 0.613 | locus YHR079C, strain IRE1, hits give low values 0.476 | locus YHR205W, strain SCH9, hits give low values 0.527 | locus YJL157C, strain FAR1, hits give low values 0.638 | locus YJR066W, strain TOR1 (second series), hits give low values 0.227 | locus YKL067W, strain YNK1, hits give low values 0.714 | locus YLR113W, strain HOG1, hits give low values 0.461 | locus YLR133W, strain CKI1, hits give low values 0.724 | locus YLR403W, strain SFP1, hits give low values 0.566 | locus YNL020C, strain ARK1, hits give low values 0.697 | locus YNL307C, strain MCK1 (second series), hits give low values 0.601 | locus YOR061W, strain CKA2, hits give low values 0.662 | locus YOR231W, strain MKK1, hits give low values 0.486 | locus YPL031C, strain PHO85, hits give low values 0.619 | locus YPL153C, strain RAD53, hits give low values 0.551 | locus YPL256C, strain CLN2, hits give low values 0.634
inactive: locus YAR019C, strain CDC15, hits give low values 0.917 | locus YBL105C, strain PKC1, hits give low values 0.934 | locus YBR135W, strain CKS1, hits give low values 0.91 | locus YBR136W, strain MEC1, hits give low values 0.942 | locus YBR160W, strain CDC28, hits give low values 0.924 | locus YDL017W, strain CDC7, hits give low values 0.935 | locus YDL028C, strain MPS1, hits give low values 0.924 | locus YDL101C, strain DUN1, hits give low values 0.951 | locus YDL108W, strain KIN28, hits give low values 0.93 | locus YDL132W, strain cdc53, hits give low values 0.922 | locus YDL214C, strain PRR2, hits give low values 0.706 | locus YDR052C, strain DBF4, hits give low values 0.971 | locus YDR054C, strain cdc34, hits give low values 0.885 | locus YDR226W, strain ADK1, hits give low values 0.925 | locus YER133W, strain GLC7, hits give low values 0.784 | locus YFL029C, strain CAK1, hits give low values 0.904 | locus YFR003C, strain YPI1, hits give low values 0.932 | locus YFR028C, strain CDC14, hits give low values 0.933 | locus YGR040W, strain KSS1, hits give low values 0.747 | locus YGR052W, strain FMP48, hits give low values 0.725 | locus YHR082C, strain KSP1, hits give low values 0.626 | locus YIL147C, strain SLN1, hits give low values 0.933 | locus YJL095W, strain BCK1, hits give low values 0.551 | locus YJL128C, strain PBS2, hits give low values 0.913 | locus YJR016C, strain ILV3, hits give low values 0.921 | locus YJR066W, strain TOR1, hits give low values 0.543 | locus YKL048C, strain ELM1, hits give low values 0.924 | locus YKL101W, strain HSL1, hits give low values 0.786 | locus YKL193C, strain SDS22, hits give low values 0.927 | locus YKL203C, strain TOR2, hits give low values 0.746 | locus YML070W, strain DAK1, hits give low values 0.727 | locus YMR001C, strain CDC5, hits give low values 0.904 | locus YMR205C, strain PFK2 (second series), hits give low values 0.819 | locus YMR277W, strain FCP1, hits give low values 0.914 | locus YNL006W, strain LST8, hits give low values 0.917 | locus YNL161W, strain CBK1, hits give low values 0.937 | locus YNL183C, strain NPR1, hits give low values 0.629 | locus YNL207W, strain RIO2, hits give low values 0.918 | locus YNL222W, strain SSU72, hits give low values 0.917 | locus YOL078W, strain AVO1, hits give low values 0.91 | locus YOL136C, strain PFK27, hits give low values 0.701 | locus YOR119C, strain RIO1, hits give low values 0.741 | locus YOR329C, strain SCD5, hits give low values 0.935 | locus YPL204W, strain HRR25, hits give low values 0.676 | locus YPL209C, strain IPL1, hits give low values 0.936 | locus YPR025C, strain CCL1, hits give low values 0.935 | locus YPR106W, strain ISR1, hits give low values 0.97 | locus YPR111W, strain DBF20, hits give low values 0.955 | strain NNK1, hits give low values 0.963 | strain TSCII, hits give low values 0.908
